From PubChem BioAssay
A selection: hits, their analogues and other compounds. The true share with any hit is near 5.3%.
PostGolgi ctrl – yeast control strain growth, post-Golgi counter-screen; efflux-deficient yeast background strain, growth absorbance A615, 16 h; inhibition, % at 10 µM; actives 5% (n = 98,000); AID 738
MT1-MMP txn act – activates MT1-MMP transcription. HT1080 MT1-MMP promoter luciferase reporter, luminescence, overnight; hits give high values. activation factor at 10 µM. actives 0.16% (n = 86,000). AID 750;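 active = activation factor of at least 2 for MT1-MMP transcription at 10 µM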
PostGolgi yeast – growth inhibition of a yeast mutant, post-Golgi transport screen. post-Golgi transport phenotypic cell assay. inhibition, % at 10 µM. actives 0.9% (n = 98,000). AID 739;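 note: yeast cells grown in 1536-well plates; yeast grown about 18 h at 30C before absorbance read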
Measles CPE – protection of cells from measles virus | Measles virus-infected cells, CPE protection, absorbance | protection (pct of control), % at 4 µM | actives 1.5% (n = 140,000) | AID 841; in the data active = protection mostly above about 24%, no sharp cut-off; inactive = mostly below about 26%
Active calls of the source: *; x = no result given. Cut-off read from the data, not from the text of the source, unless noted: active = inhibition above about 30%; inactive = the rest.

SMILES	PostGolgi ctrl	MT1-MMP txn act	PostGolgi yeast	Measles CPE
Fc1ccc2c(c1)nnn2C1CCN(Cc2nnnn2CCc2ccccc2)CC1	-8.2	1.1	4.0	3.4
CCCCCCN=C(C)c1c(O)n(Cc2ccccc2)c(=O)[nH]c1=O	34.7*	1.1	0.2	9.0
CCCCn1c(O)c(C(C)=Nc2cccc(C(=O)O)c2)c(=O)[nH]c1=O	2.9	1.2	1.7	9.2
CC(O)(CS(=O)(=O)c1cccc(C(F)(F)F)c1)C(=O)Nc1ccc(C(F)(F)F)cc1 (stereo not given)	-1.1	x	-3.5	15.0
Cc1ccc2nc3c(cc2c1)CC1(C(=O)N(C)C(=O)N(C)C1=O)C1CCCCN31 (stereo not given)	1.6	1.3	-3.6	34.1*
O=C(Nc1ccc(F)cc1)c1c(O)c2c(n(Cc3ccccc3)c1=O)CCCC2	x	x	x	2.4
CCn1nc(-c2ccccc2)nc2c(=O)n(C)c(=O)nc1-2	101.6*	x	105.6*	5.4
COc1ccccc1OCC(=O)Nc1ccc(Cl)cc1C(=O)c1ccccc1	40.3*	x	-2.4	2.2
CN1CCN(Cc2ccccc2Sc2ccccc2)CC1	x	x	x	24.2
CN1C(=O)N(C)C(=O)C2(Cc3cc(N)ccc3N3CCN(c4ccccc4F)CC32)C1=O (stereo not given)	3.2	1.1	0.2	27.8
CCCC/C(=N\O)c1c[nH]c2ccccc12	6.7	1.2	3.5	15.6
CN1CCc2nc3sc(C(=O)NC(C)(C)C)c(N)c3cc2C1	68.3*	1.3	96.3*	10.7
O=C(NCc1ccc(C(=O)N2CCC3(CC2)OCCO3)cc1)c1cccc(Br)c1	-1.3	1.1	7.7	26.1*
CCOC(=O)C(O)(c1ccc(N(CC)C(=O)COc2ccccc2)cc1)C(F)(F)F (stereo not given)	x	x	x	20.4
CCCCC1C(=O)NC(=S)NC1=O	x	x	x	7.4
Fc1ccc(C2=CCN(C(c3cccs3)c3nnnn3CCc3ccccc3)CC2)cc1 (stereo not given)	43.1*	1.2	4.3	5.3
O=c1[nH]c(=S)n(Cc2ccco2)c(O)c1C=NCc1cccs1	35.8*	1.3	7.9	1.8
CSCc1nnc2n1-c1ccc(Cl)cc1C(c1ccccc1)=NC2	x	x	x	5.4
CN1c2ccc([N+](=O)[O-])cc2CC2(C(=O)NC(=O)N(c3ccc(Br)cc3)C2=O)C1c1ccccc1 (stereo not given)	x	x	x	7.2
O=C(Nc1cccnc1)c1c(O)c2c(n(Cc3ccccc3)c1=O)CCCC2	38.5*	1.1	-1.1	15.5
Cc1nc2ccccc2n1C1CCN(Cc2nnnn2CCc2ccccc2)CC1	39.5*	1	0.7	7.3
O=C(c1cc(-c2ccc(Cl)cc2)n(-c2ccc(Cl)cc2Cl)n1)N1CCOCC1	33.4*	x	6.1	2.2
CCCCn1c(O)c(C(C)=Nc2ccc(OCC)cc2)c(=O)[nH]c1=O	26.0	1.2	52.4*	8.0
CCOc1ccccc1OCC(=O)Nc1ccc(Cl)cc1C(=O)c1ccccc1	x	x	x	6.5
Cc1ccc(N2C(=O)NC(=O)/C(=C/c3ccc(OC(=O)c4cccs4)cc3)C2=O)cc1	32.0*	x	0.8	2.4
SMILES	PostGolgi ctrl	MT1-MMP txn act	PostGolgi yeast	Measles CPE
O=C1OCCC1NC1=NCCC1 (stereo not given)	1.2	1.1	-1.3	16.3
CCOc1ccc(-n2c(CC)nc3ccccc3c2=O)cc1	30.6*	x	6.8	3.8
COc1cc(OC)cc(-n2nc(C(=O)N3CCC4(CC3)OCCO4)c3ccccc3c2=O)c1	-0.1	1.3	4.2	51.9*
CCc1sc(C(=O)N2CCC3(CC2)OCCO3)cc1Br	5.4	1.2	5.6	0.5
O=C(Cc1ccccc1)Oc1cccc(N2C(=O)CCC2=O)c1	32.8*	1	2.7	39.5
O=C(Cc1ccccc1)OCCN1CCCCC1	6.4	1.1	8.0	3.4
CCCC1COC(Cn2cncn2)(c2ccc(Cl)cc2Cl)O1 (stereo not given)	95.8*	1	85.1*	15.8
NC(=O)CN1CC(c2ccccc2)CC1=O (stereo not given)	-2.1	1	-0.2	39.0*
CCCC(C)C1(CC)C(=O)NC(=O)N=C1N (stereo not given)	x	x	x	20.2
COC(=O)[C@H]1C[C@H]2CC[C@H](O)C[C@H]2N1CC1CC1	x	1.1	x	x
CCOC(C(=O)OCCC[N+](C)(CC)CC)(c1ccccc1)c1ccccc1	-2.4	1.1	-5.5	10.7
CCCCN1C(=O)NC(=O)C2(Cc3c(nc4c(C)cccn4c3=O)N3CCc4ccccc4C32)C1=O (stereo not given)	39.4*	1.1	1.0	19.8
CC[N+](C)(CC)CCCOC(=O)C(O)(c1ccccc1)C1CCCCC1 (stereo not given)	x	1.1	x	32.4*
Cc1nn(-c2ccccc2)c(Cl)c1C1C(C#N)=C(N)Oc2c1c(=O)oc1ccccc21 (stereo not given)	30.9*	1.1	5.6	12.0
CCC(=Nc1ccc(OC)cc1OC)c1c(O)n(C2CCCCC2)c(=O)[nH]c1=O	48.3*	1	71.4*	18.6
O=C(NC1CN2CCC1CC2)c1cc(Cl)c([N+](=O)[O-])c2nc[nH]c12 (stereo not given)	x	x	x	8.4
Cc1nc2c(=O)n(C)c(=O)nc-2n(C)n1	x	0	x	9.2
CC[n+]1c(SC)ccc2cc(OC)ccc21	x	x	x	13.2
CC(=NCCCO)c1c(O)n(Cc2ccccc2)c(=O)[nH]c1=O	x	1	x	4.7
CC1OC(NCCc2ccccc2)C(O)C(O)C1O (stereo not given)	15.1	1.1	3.0	8.0
CCCC/C=C/[C@@H](NP(=O)(c1ccccc1)c1ccccc1)c1ccccc1OC	x	1	x	x
COC(=O)C(O)(c1ccc(NC(=S)NC(=O)c2ccccc2)cc1)C(F)(F)F (stereo not given)	33.4*	x	3.5	21.9
CN1/C(=C\C=C\C2=[N+](C)c3ccc4ccccc4c3C2(C)C)C(C)(C)c2ccccc21	99.9*	x	101.3*	1.9
c1ccc(-c2nc(N3CCOCC3)s[n+]2-c2ccccc2)cc1	x	x	x	8.0
Cc1ccc(CNCCc2ccccc2F)cc1	x	x	x	2.7
SMILES	PostGolgi ctrl	MT1-MMP txn act	PostGolgi yeast	Measles CPE
O=C1NC(=O)C2(Cc3ccccc3N3CCOCC32)C(=O)N1c1ccccc1 (stereo not given)	2.3	1.3	-1.3	10.2
CCC(=NCc1ccco1)c1c(O)n(C2CCCCC2)c(=O)[nH]c1=O	45.4*	1	15.1	18.1
CCC(C)(C)n1nnnc1C(c1cccs1)N1CC=C(c2ccc(F)cc2)CC1 (stereo not given)	40.9*	1.1	4.2	7.9
CC(C)(C)n1c(O)c(C=Nc2ccc3c(c2)CCC3)c(=O)[nH]c1=O	44.6*	1.2	1.3	14.9
C1=C(CCNCc2ccccc2)CCCC1	8.1	x	-5.6	35.1*
CC(ON1CC1(C(F)(F)F)C(F)(F)F)(C(N)=O)C(N)=O (stereo not given)	x	x	x	4.6
Cc1ccc2c(c1)N(N=O)CCC2	x	x	x	11.9
O=c1[nH]c(=O)n(Cc2ccco2)c(O)c1C=NCc1cccs1	-4.6	x	0.9	9.6
CC1(C)C[C@H]2C=C(C=O)[C@]3(C=O)C[C@]3(C)[C@H]2C1	x	x	x	-0.8
C[C@@H]1C(=O)O[C@@H]2[C@H](O)C34[C@@H]5OC(=O)C3(O[C@H]3OC(=O)[C@H](O)C34[C@H](C(C)(C)C)[C@H]5O)[C@@]12O (stereo not given in full)	x	x	x	20.4*
CCCCCCOc1ccc(CN2CCN(CCO)CC2)cc1	31.4*	x	89.1*	5.3
